Source: PubChem BioAssay (NCATS)
Inconclusive results are not listed. Entries that show only a call come without a potency. Active and inactive are the calls of the source. The call rests on the fitted dose curve; in most records, active means well fitted inhibition curve with a large enough effect; inconclusive means small, poorly fitted or top-dose-only effect; inactive means flat fitted curve, though single readings scatter.

Target: Calcium and integrin-binding protein 1 (Homo sapiens) (UniProt Q99828)
Test: Primary qHTS for Identification of Calcium Integrin Binding Protein 1 (CIB1) Competitor (AID 1508620); further: top concentration of the series differs between compounds
Method in brief: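 Fluorescence polarization competition: GST-tagged CIB1 (1 uM final) preincubated with compound 15 min at room temperature, then FITC-labelled alphaIIb peptide (100 nM final) added. After 15 min at room temperature, polarization read at Ex 480/Em 540.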

Calcium and integrin-binding protein 1 (Homo sapiens), sequence (Q99828 whole entry, looked up): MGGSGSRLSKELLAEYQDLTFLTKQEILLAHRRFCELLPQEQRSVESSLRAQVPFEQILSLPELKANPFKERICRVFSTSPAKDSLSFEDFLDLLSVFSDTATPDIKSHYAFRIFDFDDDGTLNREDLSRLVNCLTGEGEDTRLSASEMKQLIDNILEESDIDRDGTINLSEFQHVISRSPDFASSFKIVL

## O=C(Nc1ccc(-c2nc3ccccc3[nH]2)cc1)c1ccc(-c2ccccc2)cc1
  Potency: inactive

## CC(=O)c1cc2c(s1)c1cnn(Cc3ccccc3F)c(=O)c1n2C
  Potency: inactive

## CS(=O)(=O)c1ccc(C(=O)OCC(=O)N2CCC(c3ccccc3)CC2)cc1[N+](=O)[O-]
  Potency: inactive

## Fc1cnc(-c2ccccc2C(F)F)nc1NCc1ccc(-c2ccn[nH]2)cc1
  Potency: inactive

## O=[S+]([O-])(Nc1ccccc1)c1ccc(NCc2cccc(Cl)c2F)cc1
  Potency: inactive

## Cc1ccnc(NC(=S)N2CCN(c3ccc(F)cc3)CC2)c1
  Potency: inactive

## CN(C)c1cccc(NS(=O)(=O)c2ccc(NC(=O)Cc3ccc(Cl)c(Cl)c3)cc2)c1
  Potency: inactive

## Cc1cc(C)nc(NC(=S)N2CCN(c3ccc4ccccc4n3)CC2)c1
  Potency: inactive

## S=C(Nc1cc(Cl)ccn1)N1CCN(c2cccc(Cl)c2Cl)CC1
  Potency: inactive

## Cc1ccc(OCCn2c(CCNC(=O)c3cccc(C)c3)nc3ccccc32)cc1
  Potency: inactive

## C#CCOc1cc(C2=Nn3c(nnc3-c3ccc(OCC(C)=O)cc3)SC2)ccc1OC
  Potency: inactive

## Cn1c2cc(S(C)(=O)=O)sc2c2cnn(Cc3ccccc3F)c(=O)c21
  Potency: inactive

## CC(=O)Nc1sc2c(c1C(O)c1nc3ccccc3s1)CCN(C(C)C)C2 (stereo not given)
  Potency: inactive

## O=S(=O)(Nc1cccc2cccnc12)c1ccccc1O
  Potency: inactive

## S=C(NCCCc1cnc[nH]1)NCCCN(Cc1ccc(Cl)cc1)c1ccc(Br)cn1
  Potency: inactive

## O=C1c2ccccc2NC(c2ccc(-c3ccccc3F)o2)N1O (stereo not given)
  Potency: inactive

## Cc1ccnc(NC(=S)N[C@@H]2CCN(c3cccc(C(F)(F)F)c3)C2)c1
  Potency: inactive

## O=S(=O)(c1ccc2c(c1)OCCO2)N1CCN(S(=O)(=O)c2ccc(F)c(F)c2F)CC1
  Potency: inactive

## COc1cccc(NC(=S)N2CCN(c3ccccc3C(F)(F)F)CC2)n1
  Potency: inactive

## NC(=O)C1CCN(c2nc(-c3ccc4c(c3)OCCCO4)cs2)CC1
  Potency: inactive

## CC(=O)Nc1cccc([S+](=O)([O-])N2CCCN([S+](=O)([O-])c3cccc(NC(C)=O)c3)CC2)c1
  Potency: inactive

## COc1ccc(NC(=O)CSc2nnc(-c3cccc(S(=O)(=O)N4CCCC4)c3)n2-c2ccccc2)cc1
  Potency: inactive

## O=C1CCCC2=C1C(c1[nH]ncc1Cl)N=C(Nc1nc3cc([S+](=O)([O-])N4CCCC4)ccc3o1)N2 (stereo not given)
  Potency: inactive

## Cc1cc2c(s1)c1cnn(Cc3cccc(C(F)(F)F)c3F)c(=O)c1n2C
  Potency: inactive

## CC(=O)NC1CCN(c2nc(-c3ccc(Br)cc3)cs2)CC1
  Potency: inactive

## NC(=O)C1CCN(c2nc(-c3ccc(N)cc3)cs2)CC1
  Potency: inactive

## O=C(CN1C(=O)CC(c2ccco2)Sc2ccccc21)Nc1ccccc1F (stereo not given)
  Potency: inactive

## Cc1ccnc(NC(=S)N2CCNCC2)c1
  Potency: inactive

## O=C(Nc1ccc(Cl)c(Cl)c1)Nc1nnc(Br)s1
  Potency: inactive

## O=C(Nc1ccc(-c2nc3ccccc3[nH]2)cc1)Nc1ccc2c(c1)OCCO2
  Potency: inactive

## Oc1cccc2cc(-c3ccncc3)cnc12
  Potency: inactive

## O=C(O)c1ccc(-c2noc(-c3cccc(Cl)c3)n2)cc1
  Potency: inactive

## NC(=O)C1CCN(c2nc(-c3ccccc3C(F)(F)F)cs2)CC1
  Potency: inactive

## CN1CCN(c2cc(-c3nc(Nc4ccc(F)c(F)c4)c4ccccc4n3)ccn2)CC1
  Potency: inactive

## COc1cccc(-c2ccc3ncnc(NCc4cccc(C)c4)c3c2)c1
  Potency: inactive

## Cc1cc(C)nc(NC(=S)N2CCN(c3nccc4occc34)CC2)c1
  Potency: inactive

## O=S(=O)(Nc1nccs1)c1ccc(NCc2cccc(Cl)c2Cl)cc1
  Potency: inactive

## N#Cc1nc(Nc2cccc3ccccc23)nc(NC2CCCC2)n1
  Potency: inactive

## Fc1cc(Nc2nc(-c3ccncc3)nc3ccccc23)ccc1-c1cc(F)c(F)c(F)c1
  Potency: inactive

## Cc1cc(-c2nnc3n2CCCCC3)c(C)n1-c1ccncc1
  Potency: inactive

## Cc1ccnc(NC(=S)N2CCN(c3cc(Cl)cc(Cl)c3)CC2)c1
  Potency: inactive

## CC(=O)Nc1sc2c(c1-c1ccc3c(c1)OCCO3)CCNC2
  Potency: inactive

## COc1ccc(C(=O)N(Cc2ccccc2)Cc2cccs2)c(O)c1
  Potency: inactive

## Cc1c(P(=S)(c2ccccc2)c2ccccc2)c2ccccc2n1Cc1ccccc1
  Potency: inactive

## Cc1cc(C)nc(NC(=S)N2CCN(c3cc(Cl)cc(C(F)(F)F)c3)CC2)c1
  Potency: inactive

## CN(CC1CCCO1)c1ncnc2ccc(-c3ccc4c(c3)OCO4)cc12 (stereo not given)
  Potency: inactive

## Cc1c(C(=O)N(C)CC2CCCO2)[nH]c2c1C(=O)CC(c1ccco1)C2 (stereo not given)
  Potency: inactive

## O=C(OCC#CCSc1nnc(-c2ccc3ccccc3c2)o1)c1cccc(F)c1
  Potency: inactive

## N#Cc1cccc(-c2ccc(CNc3nc(-c4ccccc4C(F)(F)F)nc4ccccc34)cc2)c1
  Potency: inactive

## COc1cccc(Cn2ncc3c4sc(Br)cc4n(C)c3c2=O)c1
  Potency: inactive

## O=C1Cc2cc(S(=O)(=O)N3CCN(c4ccc(F)cc4)CC3)ccc2N1
  Potency: inactive

## CCn1cnc2c(NCc3cccnc3)nc(C#N)nc21
  Potency: inactive

## Cn1ccc2cc(-c3ccc4ncnc(NCc5cccc(F)c5)c4c3)ccc21
  Potency: inactive

## COc1ccc(C2Nc3ccccc3C(=O)N2Cc2ccco2)cc1CSc1c(C)cccc1C (stereo not given)
  Potency: inactive

## O=C(Nc1ccc2ccccc2c1)Nc1nnc(-c2cccnc2)s1
  Potency: inactive

## O=C1CCc2cc(S(=O)(=O)Nc3cccc(Oc4ccccc4)c3)ccc2N1
  Potency: inactive

## Cc1ccc(-c2nc3ccccc3[nH]2)cc1NC(=O)c1ccc(-c2cccc(Cl)c2)o1
  Potency: inactive

## N#Cc1c(-c2ccc(-c3ccccc3)cc2)no[n+]1[O-]
  Potency: inactive

## COc1ccc([S+](=O)([O-])N2CCCN([S+](=O)([O-])c3ccc(OC)c(NC(C)=O)c3)CC2)cc1NC(C)=O
  Potency: inactive

## S=c1[nH]c2ccccc2n1CCc1ccccc1
  Potency: inactive
